Laboratory results as given in PubChem BioAssay AID2732 (Emory University Molecular Libraries Screening Center, 2010).
The whole screen tested about 220,000 compounds, of which about 8,200 (3.7%) were called active. The list comes from a sample in which actives are over-represented; it also holds similar structures and randomly drawn compounds. A number with no mark means an inactive call.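 How the source made its calls: active means compounds that reduced the stress-induced luciferase reporter signal by more than about 70% of percent inhibition (limit read from the data); inactive means the rest.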

Assay: inhibitors of CHOP promoter induction, primary screen, cell-based, unfolded protein response, luciferase reporter (AID 2732);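 further: 0% = tunicamycin plus vehicle and 100% = wells without tunicamycin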
Conditions: CHO-K1 CHOP-promoter luciferase, tunicamycin-induced, 15-18 h; at 10 µM; active compounds read high
For COCCOC(=O)C1=C(C)NC(=O)CC1c1cc2c(cc1Br)OCO2 (stereo not drawn), the inhibition was -14.4%.
In the case of CN(C)S(=O)(=O)c1ccc(Cl)c(NC(=O)COC(=O)CC(NC(N)=O)c2ccc(Cl)cc2)c1 (stereo not drawn), the inhibition was -8.1%.
With COc1ccc(SC[C@H](Cc2ccccc2)N2CCN(CCc3ccccc3)CCC2=O)cc1 the inhibition was 26.9%.
With Cc1ccc(NC(=O)CN(C)Cc2ccc(F)cc2)c([N+](=O)[O-])c1 the inhibition was 71.6% (active).
COc1ccc(CC(=O)NC(C)CCc2ccccc2)cc1 (stereo not drawn) gave an inhibition of -12.2%.
With CCCOc1ccccc1C1CC(=O)Nc2cc3c(cc21)OCO3 (stereo not drawn) the inhibition was 85.8% (active).
With CNC(=O)c1nnc(Cc2ccc(Cl)cc2)o1 the inhibition was 84.2% (active).
In the case of COC(=O)[C@H](Cc1ccccc1)NC(=O)Nc1ccc(OC)cc1, the inhibition was 4.48%.
For Cn1cnc(S(=O)(=O)Nc2ccc3c(c2)OCCO3)c1, the inhibition was 26.2%.
Work on CN(C)c1ccc(/C=N/N(Cc2ccccc2)c2ccccc2)cc1 yielded an inhibition of 1.37%.
Compound O=C(CSc1nnc(-c2ccccn2)n1-c1ccccc1)Nc1ccc2c(c1)OCO2 has an inhibition of 14.5%.
In the case of CCc1ccc2nc(Nc3ncc(C(C)=O)c(C)n3)nc(C)c2c1, the inhibition was 1.13%.
Work on Cc1ccc2nc(-c3ccccc3)cc(C(=O)O)c2c1 yielded an inhibition of -1.51%.
With CCn1c2ccccc2c2cc(NC(=O)CNC)ccc21 the inhibition was 5.95%.
With Cc1ccc(C(=O)NC(=S)Nc2ccc3[nH]c(=O)[nH]c3c2)cc1C the inhibition was 1.63%.
With Cc1nnc(NC(=O)Nc2ccc(Cl)c(Cl)c2)s1 the inhibition was 86.9% (active).
Work on CCOc1c(Cl)cc(/C=N/O)cc1OC yielded an inhibition of 10.4%.
In the case of Cc1ccc(-c2nn(-c3ccccc3)cc2/C=N/NC(=O)c2ccc3c(c2)OCO3)cc1, the inhibition was 22.2%.
O=C(CCn1nnc2ccccc2c1=O)N[C@@H](Cc1c[nH]c2ccccc12)C(=O)O showed an inhibition of 5.85%.
In the case of COCCn1c(=NC(=O)c2ccccc2[N+](=O)[O-])sc2cc(S(C)(=O)=O)ccc21, the inhibition was -7.33%.
Compound Cc1cc(F)ccc1NC(=O)C(C)n1c2ccccc2c2nc(=O)cc(C)n21 (stereo not drawn) has an inhibition of -2.79%.
With CC12CCC(C(=O)N3CCN(c4ncccn4)CC3)(c3nc4ccccc4nc31)C2(C)C (stereo not drawn) the inhibition was 81.3% (active).
Work on CC(C)CCN1NC2(CCC(C)CC2)NC1=S (stereo not drawn) yielded an inhibition of -10.5%.
With COC(=O)c1cc(N2CCNCC2)nc2ccccc12 the inhibition was 19.8%.
Compound O=C(Nc1ccc(F)cc1F)N1CCCN(CCOc2ccccc2)CC1 has an inhibition of -11%.
Work on COc1ccccc1OCC(=O)O/N=C(\N)c1ccccn1 yielded an inhibition of -9.1%.
O=[N+]([O-])c1cccc(Nc2c3ccccc3nc3ccccc23)c1 gave an inhibition of 47.9%.
COc1ccc2nc(/N=C(\N)NC(=O)Nc3ccccc3)nc(C)c2c1 showed an inhibition of 29.8%.
Cc1cc(C(=O)Nc2ccccc2N2CCOCC2)c2ccccc2n1 showed an inhibition of 26.9%.
With CCc1ccc(Nc2ncc3c(n2)CC(c2ccco2)CC3=O)cc1 (stereo not drawn) the inhibition was 78.5% (active).
O=C(COC(=O)c1n[nH]c2ccccc12)NCc1ccccc1 gave an inhibition of 38.6%.
Compound CC(c1ccco1)N(C(=O)Nc1ccccc1)C1CCCCC1 (stereo not drawn) has an inhibition of 36.4%.
In the case of CC(C)(C)c1cc(P(=O)(c2ccccc2)c2ccccc2)ccc1O, the inhibition was 9.08%.
For COc1cccc(CNC(=O)c2n[nH]c3ccccc23)c1, the inhibition was 15.2%.
Compound C=CCN(C(=O)Nc1ccc2c(c1)nc(C)n2C)c1ccccc1 has an inhibition of -18.2%.
With COc1ccc(C(=O)C2CCCN(C(=O)c3cnsn3)C2)c(C)c1 (stereo not drawn) the inhibition was 1.06%.
In the case of C#CCO[C@@H]1C[C@H](n2cnc3c(=O)[nH]c(NC(=O)C(C)C)nc32)O[C@@H]1CO, the inhibition was -12.9%.
For COc1ccc(C(=O)Nc2ccccc2C(=O)N/N=C/c2ccccc2OC)cc1, the inhibition was -12.8%.
In the case of Cc1ccc(-c2noc(CSc3nnc(-c4cccs4)n3C)n2)cc1, the inhibition was -8.68%.
In the case of Cc1ccc(C2(C(F)(F)F)N=C3Sc4cc(C)cc(C)c4N3C(=O)N2)cc1 (stereo not drawn), the inhibition was 76.7% (active).
In the case of CN(C)c1nc(=Nc2cccc(Cl)c2)ss1, the inhibition was 74.4% (active).
Compound CC(=O)c1ccc(NC(=O)C2CC(=O)Nc3nc4ccccc4n32)cc1 (stereo not drawn) has an inhibition of -5.45%.
For CCC(C)Cn1c(O)cc2nn(-c3nc4ccccc4s3)c(=O)c-2c1C (stereo not drawn), the inhibition was 83.7% (active).
Work on O=C(NCC(c1cccs1)N1CCOCC1)c1cc(-c2ccccn2)nc2ccccc12 (stereo not drawn) yielded an inhibition of 7.03%.
For CCOC(=O)c1ccc2c(c1)nc(C)n2CC, the inhibition was 3.33%.
For COc1ccc(C2c3ccc(O)cc3Oc3ncn(CCCO)c(=N)c32)cc1OC (stereo not drawn), the inhibition was 11.6%.
CC/C=C/C(=O)N1CC2(CC(c3cccc(NC(=O)CC)c3)=NO2)C[C@H]1C(N)=O (stereo partly drawn) showed an inhibition of -5.15%.
In the case of CCOc1ccc2nc(SC(CC)C(=O)Nc3cc(C)on3)sc2c1 (stereo not drawn), the inhibition was 27.5%.
In the case of O=C(CN1CCN(c2nc(-c3ccccc3)cs2)CC1)NCc1ccc2c(c1)OCO2, the inhibition was 63.6%.
O=C(COc1ccc(/C=N/NC(=O)c2ccc(O)cc2)cc1)Nc1ccc([N+](=O)[O-])cc1 gave an inhibition of 0.44%.
For Cc1ccc(Cc2cnc(NC(=O)/C(C#N)=C/c3ccc(-c4cccc([N+](=O)[O-])c4)o3)s2)cc1, the inhibition was 93.4% (active).
With COc1cccc(NC(=O)NCc2ccc(F)cc2)c1 the inhibition was 5.22%.
For Cc1cccc(OP(=O)(Nc2c(C)n(C)n(-c3ccccc3)c2=O)Oc2cccc(C)c2)c1, the inhibition was 71.4% (active).
For O=C(c1c(Cl)cccc1Cl)N1CCN(c2cccc3[nH]ccc23)CC1, the inhibition was 12.1%.
With C=C(C)C(=O)O[C@H]1C/C(C)=C\C(=O)/C=C(\C)[C@H](O)[C@@H]2OC(=O)C(=C)[C@@H]21 the inhibition was 107% (active).
For O=c1c2ccccc2nc2n1C1(CCCCC1)Cc1ccccc1-2, the inhibition was -15.6%.
COc1cc(/C=C2/C(=O)ON=C2C)ccc1OCc1ccccc1F showed an inhibition of -26.4%.
With COC(=O)C1=C(N)Oc2cc(C)[nH]c(=O)c2C1c1ccc(Cl)cc1 (stereo not drawn) the inhibition was -8.98%.
